According to PubChem BioAssay (NCI):
This is part of a sample that, as a whole, favours compounds with a hit. Of some 79,000 tested, about 15% had one in any assay. Active and inactive are the calls of the source. No stated cut-off is given here; in the data, active means growth inhibition above about 70%; inactive means the rest.

Key:
[1] = NCI Yeast Anticancer Drug Screen. Data for the rad50 strain (AID 155);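 further: 0% = growth of vehicle-only cultures of the same strain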; conditions: S. cerevisiae rad50 strain growth inhibition; at 50.0 µM; active compounds read high
How it was run: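 Growth of the mutant yeast was measured after compound exposure and referenced to vehicle-treated cultures.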

[2] = NCI Yeast Anticancer Drug Screen. Data for the mec2-1 strain (AID 157); conditions: S. cerevisiae mec2-1 strain, at 50.0 µM, active compounds read high
How it was run: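 Using mec2-1 yeast: add compound, measure growth, express inhibition versus vehicle-treated cultures.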

[3] = NCI Yeast Anticancer Drug Screen. Data for the sgs1 mgt1 strain (AID 161);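 further: 0% = growth of cultures given vehicle only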; conditions: S. cerevisiae sgs1 mgt1 strain, at 50.0 µM, active compounds read high
How it was run: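 This yeast growth screen uses a strain with defined DNA-repair lesions; compound-treated growth is compared with vehicle-treated growth.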

[4] = NCI Yeast Anticancer Drug Screen. Data for the cln2 rad14 strain (AID 165);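 further: 0% = growth equal to vehicle treated cultures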; conditions: S. cerevisiae cln2 rad14 strain, at 50.0 µM, active compounds read high
How it was run: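 Yeast strain cln2 rad14, bearing defects in cell cycle control and DNA repair, serves as the test system; values reflect growth inhibition compared with vehicle.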

[5] = NCI Yeast Anticancer Drug Screen. Data for the bub3 strain (AID 167); conditions: S. cerevisiae bub3 mutant strain, at 50.0 µM, active compounds read high
How it was run: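 Whole-cell yeast assay. The mutant strain was incubated with compounds, and growth inhibition was determined by comparison with vehicle-treated cells.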

[6] = NCI Yeast Anticancer Drug Screen. Data for the mlh1 rad18 strain (AID 175); conditions: S. cerevisiae mlh1 rad18 strain growth inhibition; at 50.0 µM; active compounds read high
How it was run: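 Steps: expose repair-defective yeast to compound; measure growth; express inhibition against vehicle-treated controls.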

Measured: growth inhibition

COC(c1ccc(C(C)(C)C)cc1)(c1ccc(C(C)(C)C)cc1)c1cc(C(O)(c2cc(C(OC)(c3ccc(C(C)(C)C)cc3)c3ccc(C(C)(C)C)cc3)c(C)cc2C)c2cc(C(OC)(c3ccc(C(C)(C)C)cc3)c3ccc(C(C)(C)C)cc3)c(C)cc2C)c(C)cc1C
inactive: [1] -26.8% | [2] -12.7% | [3] -12.8% | [4] 13.8% | [5] -17.8% | [6] -9.05%

C=C1[C@H](OCC(C)C)[C@@H](OC(=O)C(C)CC)[C@@H](O)C(C)(C)/C=C/[C@H](C)C(=O)[C@@]2(O)C[C@H](C)[C@H](O)[C@@H]2[C@H]1OC(=O)C(C)CC (some centres not stated)
active: [3] 75.2% | [5] 73.7%
inactive: [1] 47% | [2] 46.6% | [4] 69.3% | [6] 58.1%

COc1ccc2nc3cc(Cl)ccc3c(NC(C)CCCN(C)C)c2n1 (configuration not stated)
inactive: [1] 44.8% | [2] 42.8% | [3] 64.2% | [4] 31.2% | [5] 46.3% | [6] 65%

O=C1C(O)=C(c2ccccc2)C12CSC1(CS2)C(=O)C(O)=C1c1ccccc1 (configuration not stated)
inactive: [1] 4.45% | [2] -1.55% | [3] -12.9% | [4] 5.4% | [5] 6.05% | [6] 17.3%

CCC1(CC)C(=O)N(C(=O)c2ccc(C)cc2)N(C(=O)c2ccc(C)cc2)C1=O
inactive: [1] 3.65% | [2] -6.1% | [3] 14.6% | [4] 18.1% | [5] 2.8% | [6] -17.3%

NC(=S)N/N=C/C=C/c1ccco1
inactive: [1] 8.9% | [2] 0.25% | [3] 30.6% | [4] -41.5% | [5] 20.3% | [6] 52%

Brc1cccc2ccc3ccccc3c12
inactive: [1] 23.2% | [2] 19% | [3] 29.1% | [4] 8.25% | [5] 32%
active: [6] 75.7%

C[S+](C)CC(=O)c1ccccc1O
inactive: [1] -2.55% | [2] -9.7% | [3] 2.2% | [4] -62.4% | [5] 3.4% | [6] -0.6%

Clc1ccc2c(c1)-c1c3c(nn1-c1ccccc1)-c1ccccc1SC3O2 (configuration not stated)
inactive: [1] 23.3% | [2] 10.6% | [3] 17.9% | [4] 19.3% | [5] -1.5% | [6] -13.6%

O=c1[nH]c2ccccc2nc1/C=C/n1c(=S)[nH]c2ccccc21
inactive: [1] -31.4% | [2] -28.2% | [3] -46.4% | [4] -16.6% | [5] -33.5% | [6] -20.7%

CCOc1nc(N)nc(C)c1N=Nc1ccccc1OC
inactive: [1] 12.7% | [2] 9.05% | [3] 14.4% | [4] 35.9% | [5] 11.5% | [6] 13.5%

C=C1C(=O)OC2CC3(CO3)C3C(O)C(O)CC3(C)CC12 (configuration not stated)
inactive: [1] 2.4% | [2] 2.45% | [3] -14.2% | [4] -13.6% | [5] -42.5% | [6] -70.7%

Cc1ccc2nc(Nc3ccc(Cl)cc3)cc(C(O)C3CCCCN3)c2c1 (configuration not stated)
active: [1] 99.5% | [2] 99.8% | [3] 99.7% | [4] 99.2% | [5] 88.8% | [6] 99.5%

Cc1c2ccccc2nc(CS(=O)c2ccccc2)[n+]1[O-] (configuration not stated)
inactive: [1] -8.8% | [2] 21.9% | [3] 20.1% | [4] -36.4% | [5] 16.8% | [6] 20.2%

C/C(=N\Nc1ccccc1Br)c1cccc(/C(C)=N/Nc2ccccc2Br)n1
inactive: [1] -21.6% | [2] -1.55% | [3] -6.1% | [4] -11.6% | [5] 2.75% | [6] 6.2%

Oc1ccc2ccccc2c1C(c1cccc2ccccc12)N1CCCCC1 (configuration not stated)
inactive: [1] 16.1% | [2] 1.4% | [3] 9.7% | [4] 3.2% | [5] 16.1% | [6] 53.8%

CCCCCCCC/C=C/CCCCCCCC(=O)OCC(C)(C)N1C(=O)CCC1=O
inactive: [1] -11.2% | [2] -20.4% | [3] -12.6% | [4] -11.2% | [5] -3.45% | [6] -7.3%

CC1CN=C(Nc2ccc(S(N)(=O)=O)cc2)S1 (configuration not stated)
inactive: [1] -21.2% | [2] -18.6% | [3] -58.1% | [4] -11.4% | [5] -2.25% | [6] -43%

Cc1c(C)c(C)c(S(=O)(=O)NCCNS(=O)(=O)c2c(C)c(C)c(C)c(C)c2C)c(C)c1C
inactive: [1] 5.7% | [2] -16.4% | [3] -0.7% | [4] 15.3% | [5] -2.5% | [6] 1.7%

Nc1ncnc2nc(SC3OC(CO)C(O)C(O)C3O)[nH]c12 (configuration not stated)
inactive: [1] 10.2% | [2] -9.65% | [3] 9.9% | [4] -9% | [5] 12.8% | [6] 2.85%

N#CCCN(C1=NN(C(=O)CC(=O)Nc2cccc(Cl)c2)C(c2ccccc2)C1)c1ccccc1Cl (configuration not stated)
inactive: [1] 8.2% | [2] -28.8% | [3] -16.1% | [4] 11.5% | [5] -14.9% | [6] -30.9%

Cc1cc(N(CCC#N)S(=O)(=O)c2ccccc2)ccc1/C=C1\N=C(c2ccc(Cl)cc2)OC1=O
inactive: [1] -4.5% | [2] 6.9% | [3] 7.8% | [4] -18.6% | [5] -2.7% | [6] 17.4%

C=C(C)COCc1ccc(C(C)(C)CC(C)(C)C)cc1
inactive: [1] -14.6% | [2] -10.3% | [3] -9.85% | [4] -23.5% | [5] -15.4% | [6] 1.55%

NC(CCC1CCCCC1)C(=O)O (configuration not stated)
inactive: [1] -7.75% | [2] 6.8% | [3] 0.5% | [4] -3.65% | [5] 22.6% | [6] 3.7%

O=S(=O)(O)c1cccc2c(O)cccc12
inactive: [1] -7.9% | [2] -2.9% | [3] 5.65% | [4] 34.9% | [5] 5.35% | [6] -32%

O=C(Nc1ccc(F)cc1)Nc1ccc(I)cc1
inactive: [1] 13.2% | [2] 1.15% | [3] 5.6% | [4] 15.4% | [5] 17.2% | [6] 8.95%

O=C(NC(CS)C(=O)O)c1cnc2ccccc2n1 (configuration not stated)
inactive: [1] -4.8% | [2] -12.9% | [3] 21.2% | [4] -9.9% | [5] 18.6% | [6] 0.3%

O=C(O)c1cccc(C2=CCCC2)c1
inactive: [1] 15.2% | [2] 6.1% | [3] 14.1% | [4] 10.3% | [5] -26.5% | [6] 15.7%

CC(C)OC(=O)NC1CCC2CCCCC2C1 (configuration not stated)
inactive: [1] 2.7% | [2] 11.5% | [3] -8.3% | [4] -19.9% | [5] 15.7% | [6] -4.75%

CC(C)(C)C1CCC2c3c([nH]c4ccccc34)C3C(=O)N(c4ccc(Br)cc4)C(=O)C3C2C1 (configuration not stated)
inactive: [1] 12.8% | [2] 11.8% | [3] 8.05% | [4] -35.6% | [5] 13.8% | [6] 6.15%

C=CC1(c2ccc3ccccc3c2)OCC(CC)(CC)CO1
inactive: [1] -18.1% | [2] 7.15% | [3] -3.6% | [4] -4.7% | [5] 7.75% | [6] 21.5%

CCCc1cc(OC(=O)c2c(O)cc(OC)cc2CCC)cc(O)c1C(=O)O
inactive: [1] 35.1% | [2] 44.1% | [3] 15.9% | [4] 49.2% | [5] 32% | [6] 24.5%

O=S(=O)(Nc1cccc(Cl)c1)c1ccc(Cl)cc1
active: [1] 99.7% | [2] 99.8% | [3] 99.8% | [4] 99.6% | [5] 99.7% | [6] 99.7%

CCOC(=O)c1[nH]c2cccc3c2c1CC[C@H](NC(=O)C(F)(F)F)C3=O
inactive: [1] -5.1% | [2] 9.3% | [3] 10.8% | [4] 18.2% | [5] 0.95% | [6] 8.3%

CNCc1ccccc1[N+](=O)[O-]
inactive: [1] 6.75% | [2] -3.95% | [3] -3.9% | [4] -9.95% | [5] 3.7% | [6] -0.3%

COc1cc(C(=O)Nc2c3ccccc3nc3ccccc23)cc(OC)c1OC
inactive: [1] -19.9% | [2] -4.55% | [3] 7.8% | [4] -23.6% | [5] -3.3% | [6] -14.6%

NC(=S)N=Nc1c(O)[nH]c2c(Cl)cc(Cl)cc12
inactive: [1] 6.7% | [2] -14.2% | [3] 28.6% | [4] 7.15% | [5] 13.8% | [6] -8.95%
